Only some compounds are listed: those with a hit (about 7.8% of all), similar ones and a draw of the others.
MARV entry inh: Marburg virus entry inhibition; Marburg virus pseudotyped entry inhibition, cell reporter; Potency, µM (titrated, usually from 37.8 µM), inactives show at the highest dose activity change, negative = inhibition, usual class: inhibitors; 300,000 compounds, 1.8% hits; AID 540276; calls by dose curve; tested in HEK293 cells; also: potency is read from the fitted curve at half-maximal effect
VACV mCherry inh: inhibitors of vaccinia virus infection (mCherry reporter signal); Vaccinia virus mCherry reporter infection, fluorescence; Potency, µM (series often up to 36.5 µM), for the others: at the top dose activity change, negative = inhibition, usual class: inhibitors; 310,000 compounds, 0.63% hits; calls by dose curve; tested in A549 cells; also: potency is read from the fitted curve at half-maximal effect; nearly all actives have a fitted effect of over 35% in size
VACV Venus inh: vaccinia inhibition (Venus reporter); 330,000 compounds, 0.46% hits; Potency, µM (top dose mostly 36.5 µM), for inactives: at the top dose activity change, negative = inhibition, actives largely listed as inhibitors; AID 720580; Vaccinia virus Venus reporter expression, fluorescence; calls by dose curve; tested in A549 cells; also: potency is read from the fitted curve at half-maximal effect; nearly all actives have a fitted effect of over 30% in size
HCV inh: HCV inhibition | Potency, µM (top dose mostly 41.8 µM), for inactives: at the highest dose activity change, negative = inhibition, actives largely listed as inhibitors | 340,000 compounds, 3.4% hits | Huh7.5.1 HCVcc-Cre infection, luciferase reporter, 44 h; active = well fitted inhibition curve with a large enough effect; inconclusive = small, poorly fitted or top-dose-only effect, or another doubt; inactive = no such curve, though single readings can be large or run the other way; also: potency is read from the fitted curve at half-maximal effect
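Antiviral activity was scored by luciferase reporter output from cells infected with HCVcc-Cre (~0.5 moi) in presence of compound, 44 h infection period, cells seeded 1,000/well 4 h prior.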
Lassa entry inh: Lassa virus entry inhibition; Lassa virus pseudotype entry inhibition, cell reporter; 300,000 compounds, 1.2% hits; Potency, µM (highest dose often 37.9 µM), for inactives: at the top dose activity change, negative = inhibition, usual class: inhibitors; calls by dose curve; tested in HEK293 cells; also: potency is read from the fitted curve at half-maximal effect; nearly all actives have a fitted effect of over 50% in size
HCMV antiviral: inhibitors of human cytomegalovirus. 410,000 compounds, 4.5% hits. activity change, negative = inhibition, % at 57.5 µM. AID 1259415. HFF cells, HCMV-luciferase reporter, 72 h; active compounds read low; in the data active = activity change below about -60%; inconclusive = no clear call, values can overlap the other calls; inactive = above about -39%
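Two compound doses tested in HFFs infected with HCMV-luciferase, MOI 1 PFU/cell, 72 h at 37C. Lysate luminescence read with OneGlo; data normalized against buffer-only and 10uM Salinomycin inhibitor controls.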
Numbers without * were called inactive; i = inactive; ? = inconclusive; · = no result given; [ ] = another dose, or the depositor's remark. % is scaled to controls: 0 for no effect and ±100 for the full control effect.

SMILES	MARV entry inh	VACV mCherry inh	VACV Venus inh	HCV inh	Lassa entry inh	HCMV antiviral
Cc1nc(NC(=O)C2CC2)sc1C(=O)Nc1cccc(Cl)c1	-14%[46.1 µM]	i	-21%	-14%	?	26
COc1ccc(CNC(=O)CSc2c3c(nc4ccc(Cl)cc24)CCCC3)cc1	21%[46.1 µM]	-6%	-10%	·	4%[46.1 µM]	-37
Cc1ccc(-c2nc(N/N=C/c3ccncc3)c3ccccc3n2)cc1	2.9µM*	-7%	-8%	-23%	?	100
COc1ccccc1-c1cnn2c(NCCc3ccccc3)cc(C)nc12	-2%[46.1 µM]	-9%	-9%	10µM*	-32%[46.1 µM]	-2
Cc1ccc(NC(=O)CSCn2nnc3c(=O)[nH]c(Cc4ccc(F)cc4)nc32)c(C)c1	10%[46.1 µM]	-4%	-7%	·	13%[46.1 µM]	-3
O=c1c2ccccc2nc2n1C(CSc1ccc(F)cc1)CS2 (stereo not given)	?	i	-2%	17%	5%[46.1 µM]	-35
O=C(Nc1cccnc1)c1ccc(-c2cc(Cl)ccc2Cl)o1	-26%[46.1 µM]	-23%	-15%	11µM*	-7%	1
O=C(Nc1ccc(Nc2ccccc2)cc1)C(Cl)Cl	?	?	?	?	?	-64*
CC1=C(C(=O)Nc2ccc(Cl)cc2)C(c2ccccc2)n2ncc(C(=O)Nc3ccccc3)c2N1 (stereo not given)	?	i	-17%	·	?	13
CCOc1ccccc1NC(=O)CSc1ncc(S(=O)(=O)c2ccc(C)c(C)c2)c(N)n1	·	-12%	-12%	·	-28%[46.1 µM]	-38
CCC1CCCCN1CCCNC(=O)C1CCN(Cc2nc(-c3ccc(Cl)cc3)oc2C)CC1 (stereo not given)	·	·	·	1.4µM*	·	·
CN1C(=O)C2=NC(C3CCCC3)=NC2N(C)C1=O (stereo not given)	68%	·	·	·	·	·
CCOC(=O)c1c(C)[nH]c(C)c1S(=O)(=O)N1CCC(C(=O)NCc2ccc(N(C)C)cc2)CC1	·	-18%	-14%	·	3%[46.1 µM]	0
CC(C)=N/N=c1\scc(C)n1Cc1ccco1	5%[46.1 µM]	-2%	2%	3%	-2%	45
CC(=O)c1c(C)n(-c2ccc(Cl)cc2)c2ccc(OC(=O)COc3ccccc3)cc12	·	-15%	-12%	·	11%[46.1 µM]	-17
COc1cccc(-c2nc3c(c(SCc4ccccc4)n2)Cc2c(CO)cnc(C)c2O3)c1	·	-9%	-2%	·	3%[46.1 µM]	-33
CCOc1ccc(Nc2oc(-c3ccc(Cl)cc3)nc2C#N)cc1	7.3µM*	?	?	?	16µM*	74
COc1ccccc1NC(=S)NC(=O)CCc1ccccc1	?	i	-12%	-4%	?	7
CCCCn1c(NC(=O)C2CCCCC2)nc2ccccc21	?	·	?	13µM*	-29%	15
COc1ccc(OC)c(C2=Nn3c(nnc3-c3ccncc3)SC2)c1	4µM*	-6%	-8%	-22%	?	0
O=c1oc2ccccc2cc1-c1nc2c(s1)CCCC2	?	·	·	-18%	2.9µM*	-21
O=C(C[N+]1(CC(O)c2ccccc2)CCCCC1)c1ccccc1 (stereo not given)	·	i	-8%	·	·	·
C/C(=N\NC(=O)c1ccc(Cl)cc1)c1cccs1	?	-26%	?	0%	3.5µM*	-5
CCOC(=O)c1c(NC(=O)COC(=O)c2nc(Cl)ccc2Cl)sc2c1CCC2	-12%	-12%	-6%	-2%	13%	-61*
Nc1ncnc2c1ncn2C1OC(CO)C(O)C1O (stereo not given)	·	-6%	6%	15%	·	62
C=CCn1c(N)c(C(=O)Nc2ccc(C)cc2)sc1=S	-3%	?	-6%	-9%	·	-91*
CCn1ccnc1CN(C)Cc1cn[nH]c1-c1ccc(OC)c(F)c1	8%[46.1 µM]	i	-15%	11%	14%[46.1 µM]	-72*
O=C1OCC(CO)(CO)N=C1NNc1ccccc1Cl	18%	-15%	13%	27%	-4%	-66*
Cc1ccc2oc(-c3ccc(Cl)cc3)c(O)c(=O)c2c1	?	-12%	-13%	·	1%[46.1 µM]	-77*
CCOC(=O)c1c(NC(=O)CN2CCN(C)CC2)sc(C(=O)Nc2ccccc2)c1C	?	-7%	-24%	6.3µM*	-23%	-8
